# TDP1 cell noCPT: qHTS for Inhibitors of human tyrosyl-DNA phosphodiesterase 1 (TDP1): qHTS in cells in absence of CPT. DT40 Tdp1-/- hTDP1 cells, no CPT, ATP luminescence, 48 h. Potency, µM (top dose mostly 46.2 µM), for the others: at the highest dose activity change, negative = growth inhibition, hits mostly inhibitors. actives 15% (n = 420,000); further: potency means the concentration at half of the fitted maximal effect; nearly all actives have a fitted effect of over 55% in size
#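 No-CPT arm: Tdp1-/-;hTDP1 DT40 cells (400/well) plus compounds, incubated ≥48 hr at 37 °C. Readout CellTiter-Glo luminescence.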
# HT1080NT lethal: qHTS for induction of synthetic lethality in tumor cells producing 2HG: qHTS for the HT-1080-NT fibrosarcoma cell line; HT-1080-NT fibrosarcoma viability, CellTiter-Glo ATP luminescence, 48 h; Potency, µM (titrated, usually from 46.1 µM), for the others: at the highest dose activity, negative = less viability, most hits filed as cytotoxic; actives 1.6% (n = 360,000); AID 686970, 2013;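 further: NT is the 2HG producing partner of a matched IDH1 knockdown line; potency means the concentration at half of the fitted maximal effect; 0% = DMSO-treated cells and -100% = media-only wells without cells; nearly all actives have a fitted effect of over 55% in size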
#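 A 48-hour cytotoxicity screen used HT-1080-NT cells plated 2 hours before compound delivery. ATP-based CellTiter-Glo luminescence measured viability, normalized to DMSO and no-cell controls.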
# 12-LOX inh: Primary qHTS assay for inhibitors of human arachidonate 12S-lipoxygenase (ALOX12): Round 2 | Polyunsaturated fatty acid lipoxygenase ALOX12 (Homo sapiens), P18054 | purified 12hLO, xylenol orange hydroperoxide absorbance | Potency, µM (series often up to 108 µM), inactives show at the highest dose activity change, negative = inhibition, hits mostly inhibitors | actives 1.1% (n = 580,000) | AID 1671190, 2021; further: potency means the concentration at half of the fitted maximal effect
# Target sequence (P18054 whole entry, looked up): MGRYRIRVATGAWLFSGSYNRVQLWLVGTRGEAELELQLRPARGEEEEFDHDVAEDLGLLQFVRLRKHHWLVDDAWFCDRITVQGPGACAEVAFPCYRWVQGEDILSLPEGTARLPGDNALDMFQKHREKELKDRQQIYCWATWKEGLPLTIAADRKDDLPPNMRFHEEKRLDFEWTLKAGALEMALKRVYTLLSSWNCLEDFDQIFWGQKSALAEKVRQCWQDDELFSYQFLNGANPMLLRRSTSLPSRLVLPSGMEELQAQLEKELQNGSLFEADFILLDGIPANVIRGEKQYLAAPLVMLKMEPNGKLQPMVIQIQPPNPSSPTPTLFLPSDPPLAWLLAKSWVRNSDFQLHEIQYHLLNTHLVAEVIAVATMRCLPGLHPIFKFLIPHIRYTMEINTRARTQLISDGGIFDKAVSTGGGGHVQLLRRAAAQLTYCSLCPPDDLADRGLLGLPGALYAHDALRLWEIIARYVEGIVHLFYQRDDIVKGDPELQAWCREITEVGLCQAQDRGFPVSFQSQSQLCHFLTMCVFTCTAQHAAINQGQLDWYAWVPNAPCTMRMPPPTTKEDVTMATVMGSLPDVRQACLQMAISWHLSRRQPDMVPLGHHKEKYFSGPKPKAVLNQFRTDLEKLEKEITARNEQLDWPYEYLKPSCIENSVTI
#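 Hydroperoxide product was detected by ferrous iron/xylenol orange as the 573 to 405 nm absorbance ratio. Arachidonic acid at 40 uM (final) was turned over for 30 min at room temperature by 150 nM human 12hLO, pH 7.0 Hepes buffer, after 15 min compound preincubation.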
# HT1080 IDH1KD tx: qHTS for induction of synthetic lethality in tumor cells producing 2HG: qHTS for the HT-1080-IDH1KD cell line; HT-1080 IDH1 knockdown viability, ATP luminescence, 48 h; actives 2% (n = 360,000); Potency, µM (top dose mostly 46.1 µM), for the others: top-dose activity, negative = toxicity, most hits filed as cytotoxic;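 further: potency means the concentration at half of the fitted maximal effect; 0% = DMSO wells and -100% = cell-free medium wells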
#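 IDH1KD HT-1080 cells, 750/well, RPMI + 5% FBS; compound pinned after 2 h settling; 48 h, 37 °C; CellTiter-Glo luminescence; % activity normalised to DMSO and no-cell wells; curves fitted, classed by r2 and efficacy.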
# TDP1 cell CPT: qHTS for Inhibitors of human tyrosyl-DNA phosphodiesterase 1 (TDP1): qHTS in cells in presence of CPT; Potency, µM (highest dose often 46.2 µM), inactives show top-dose activity change, negative = growth inhibition, usual class: inhibitors; actives 12% (n = 420,000); chicken DT40 Tdp1-/-;hTDP1 cells + 20 nM CPT, ATP luminescence, 48 h; AID 686979, 2013; further: potency means the concentration at half of the fitted maximal effect; nearly all actives have a fitted effect of over 55% in size
#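 Chicken DT40 Tdp1-/- cells complemented with human TDP1, 400 cells/well, exposed to compounds plus 20 nM camptothecin for at least 48 h at 37 C; viability read as ATP content by CellTiter-Glo luminescence.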
# IL1B secr inh: qHTS for Inhibitors of Inflammasome Signaling: IL-1-beta AlphaLISA Primary Screen; activity change, % at 57.5 µM; THP-1 LPS/ATP IL-1B secretion, AlphaLISA, 16 h; hits give low values; AID 743279, 2014; actives 4.7% (n = 360,000); in the data active means activity change below about -50%; inconclusive means mostly about -30% to -49%
#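 THP-1 cells pretreated 1 hr with compounds (up to 57.5 uM final), then stimulated with LPS (250 ng/mL final) plus ATP (1.25 mM final); secreted IL-1B measured by AlphaLISA after 16 hr, decreased signal indicating inhibition.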
# Starred values were filed as active, the others as inactive; i = inactive; ? = inconclusive; . = no result shown; [ ] = dose if it differs, or a comment. Shown is part of a subset that was picked to be rich in hits. Unless noted, the call rests on the fitted dose curve; in most records, active means well fitted curve in the direction sought with a large enough effect; inconclusive means small, poorly fitted or top-dose-only effect, or another doubt; inactive means no such curve, though single readings can be large; an effect the other way counts as inactive or inconclusive. Unless noted, on the % scale 0 is the no-effect control and ±100 the full control effect.
SMILES,TDP1 cell noCPT,HT1080NT lethal,12-LOX inh,HT1080 IDH1KD tx,TDP1 cell CPT,IL1B secr inh
C=CCN(C1CCCCC1)S(=O)(=O)c1ccc2c(c1)oc(=O)n2C,?,-4%,3%[57.4 µM],0%,8.2µM*,15
Cc1ccccc1OCc1nc(-c2ccc(NC(=O)c3ccc4c(c3)OCO4)cc2)no1,23µM*,21µM*,65%,21µM*,?,13
CCOc1ccc(C(=O)NC(=S)Nc2ccccc2N2CCOCC2)cc1Br,16µM*,-2%,25µM*,0%,?,-14
CCOc1ccc(Cn2c(=O)sc3ccccc32)cc1OC,?,-16%,0%,-8%,?,-1
CC1CCN(C(=O)c2ccc3c(c2)C(O)CCCCCN3C)CC1 (centres undefined),.,.,206%,.,.,.
Cc1nnsc1C(=O)N/N=C/c1ccc2ccccc2c1O,0.82µM*,4.1µM*,-12%,3.7µM*,1µM*,57
Cc1c(C)n(Cc2ccccc2)c2ncnc(NCCCO)c12,5%,22%,0%,22%,13%,7
COc1ccc(NC(=O)CCCS(=O)(=O)c2nc(-c3ccc(OC)c(OC)c3)cc(C(F)(F)F)n2)cc1OC,1.6µM*,.,-19%,.,1.6µM*,.
N#Cc1c(N2CCN(C(=O)C(=O)NCCO)CC2)nc(-c2ccccc2)c2c1CCCC2,.,.,11%,.,.,.
CCc1ccccc1Nc1cc(C(=O)NC2CCC(C)CC2)c2ccccc2n1 (centres undefined),?,.,-26%,.,12µM*,.
COc1ccc(-c2noc(CC3CCN(C(=O)Cc4ccc(OC)c(Cl)c4)CC3)n2)cc1,.,.,-1%,.,.,.
Cc1nc(C)c(C(=O)N(c2ccccc2F)C(C(=O)NCC2CCCO2)c2ccccc2)s1 (centres undefined),?,15%,-6%,10%,26µM*,-6
O=C(NN1CCOCC1)c1cc(-c2ccc(Br)cc2)nc2ccccc12,7.3µM*,13%,-7%,7%,?,-17
Cc1c(C(=O)OCCOc2ccccc2)[nH]c2c1C(=O)CC(c1ccccc1Cl)C2 (centres undefined),1.5µM*,.,?,.,1.5µM*,.
O=C(NC(NC(=S)N1CCOCC1)C(Cl)(Cl)Cl)c1ccc(Cl)cc1 (centres undefined),4.1µM*,-28%,-24%,?,3.7µM*,1
Cc1occc1C(=O)Nc1nc(CC(=O)Nc2ccc3c(c2)Cc2ccccc2-3)cs1,.,.,-1%,.,.,.
O=C(CCl)N(c1ccccc1)C1CCS(=O)(=O)C1 (centres undefined),8.2µM*,?,5%,18µM*,8.2µM*,-89*
CCN(CCCNC(=O)C(C)C)c1ccccc1,.,.,-12%,.,.,.
CCOc1ccc(S(=O)(=O)N(CC)CC)cc1N,-25%,2%,-7%,-7%,1%,-1
COc1ccc(NC(=O)Cn2nc(SC)c(S(=O)(=O)c3ccc(C)cc3)c2N)cc1OC,-22%,.,?,.,-7%,.
O=C(NCC1CC1)c1nc2c(o1)CCN(Cc1cccc(O)c1)CC2,.,.,17%[176 µM],.,.,.
CN(C)C(=O)C1CN(C(=O)CCCc2ccccc2)CC12CCOCC2 (centres undefined),.,.,14%,.,.,.
COC(=O)[C@]12CCCCC=C1N(Cc1ccc(Cl)cc1Cl)C(=O)[C@H](CC(=O)NCCCN1CCCC1=O)C2,?,-11%,21%,-1%,?,-18
CCOc1ccc(-n2nc3ccc(NC(=O)COc4ccccc4C)cc3n2)cc1,18µM*,.,-7%,.,?,.
O=C(N/N=C/c1ccc(O)c(O)c1)NC12CC3CC(CC(C3)C1)C2,15µM*,-4%,0%,?,12µM*,-82*
SMILES,TDP1 cell noCPT,HT1080NT lethal,12-LOX inh,HT1080 IDH1KD tx,TDP1 cell CPT,IL1B secr inh
NC(=O)CC(NC(=O)c1ccccc1)c1ccc(N2CCN(c3ccccc3)CC2)c([N+](=O)[O-])c1 (centres undefined),13µM*,-7%,-12%,-10%,21µM*,-10
COc1ccccc1/C=C/C=N/n1c(-c2n[nH]c3c2CCC3)n[nH]c1=S,13µM*,-2%,?,?,?,-23
CCCOc1ccc(C(=O)Nc2ccc(NC(=O)c3cccc(Cl)c3)cc2)cc1,-22%,.,?,.,-10%,.
COc1cc(NC(=O)c2csc(-c3ccncc3)n2)cc(C(=O)Nc2cccc(C(F)(F)F)c2)c1,4.6µM*,-20%,-18%,-27%,8.2µM*,-15
O=C(c1ccc(Cl)cc1)N1CCC2(C1)C(=O)Nc1ccccc12 (centres undefined),.,.,1%[6.33 µM],.,.,.
CCCCN1C=C(C(=O)OC)C(c2ccccc2C(F)(F)F)C(C(=O)OC)=C1,-10%,10%,-2%,15%,-29%,4
Cc1cccc(C(=O)NNC(=O)C2CCCCC2)c1O,23µM*,0%,1%,-29%,?,18
CC(C)(C)C1COc2ccccc2N1C(=O)c1cccc(Cl)c1 (centres undefined),23µM*,24%,-6%,17%,?,8
O=C(Nc1ccc(O)c2c(=O)cc(-c3ccccc3Cl)oc12)c1ccc(Cl)c(Cl)c1,-27%,-6%,?,3%,-27%,17
NC(=O)c1c(NC(=O)C2CCCO2)sc2c1CCC2 (centres undefined),-6%,2%,10%,10%,0%,-26
CCOc1ccc(/C=N/Nc2cc(N3CCOCC3)ncn2)c(O)c1,5.8µM*,?,1%,2.3µM*,5.8µM*,99
CC1CC(C)CN(C(=O)Cn2ncc3c([nH]c4ccccc43)c2=O)C1 (centres undefined),?,3%,-9%,-15%,?,27
CCOc1ccccc1CNC(=O)CCCN1C(=O)CCn2nc(-c3cccn3C)cc21,?,.,?,.,18µM*,.
COC(=O)c1ccc(N2CCC(c3cc(-c4ccc(OC)cc4)n[nH]3)CC2)c([N+](=O)[O-])c1,18µM*,?,0%,?,21µM*,-8
O=c1cc(-c2ccco2)oc2ccc(Cl)cc12,-25%,9%,402%,28%,-6%,-5
N#Cc1ccccc1NC(=O)COC(=O)/C=C/c1cn(-c2ccccc2)nc1-c1ccc(Cl)cc1,?,-1%,9%,1%,?,46
COCCNc1oc(-c2ccc(Cl)cc2)nc1C#N,-4%,1%,?,0%,1%,-56*
CCc1noc(C)c1C(=O)Nc1nc(-c2cc(OC)ccc2OC)cs1,21µM*,-18%,-14%,-16%,?,-11

# High-throughput results from PubChem.
